Reference: PubChem BioAssay AID687014 (The Scripps Research Institute Molecular Screening Center, 2013)
Among all 370,000 compounds or so, about 6,800 (1.8%) were called active.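 How the source made its calls: active means activation above a cutoff set at the mean of all screened compounds plus 3 SD (cut at about 10% in these data); inactive means the rest.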 The sample as a whole holds a higher share of actives than the screen did.

Each compound was assayed on Nuclear hormone receptor DAF-12 (Heterodera glycines), GAL4 fusion (assay: hgDAF-12 GAL4 fusion reporter activation – cell-based, luminescence, HEK293, UAS-luciferase, primary screen (AID 687014;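 further: 0% = DMSO wells and 100% = sodium butyrate wells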)). Conditions: HEK293 GAL4-hgDAF12 UAS-luciferase reporter, agonist luminescence; at 6.8 µM; stronger effect = higher value; normalized to butyrate control.

| SMILES | activation |
| --- | --- |
| COC(=O)c1cc2c(c3c4cc(F)ccc4n(S(=O)(=O)c4ccccc4)c13)C(=O)N(Cc1ccccc1OC)C2 | 0.57% (inactive) |
| Nc1nc(SCC(=O)Nc2ccc(Cl)c([N+](=O)[O-])c2)n[nH]1 | -3.01% (inactive) |
| COc1ccc(OCC(=O)NN2Cc3ccccc3C2=N)cc1 | 1.16% (inactive) |
| CCOC(=O)N1CCN(c2cc(C)c([N+](=O)[O-])cc2F)CC1 | 4.66% (inactive) |
| O=C(NCc1cccs1)C1CCN(S(=O)(=O)c2ccccc2[N+](=O)[O-])CC1 | 1.45% (inactive) |
| COc1cc(/C=C/C(=O)OCC(=O)NCCCc2ccccc2)ccc1O | -1.55% (inactive) |
| COC(=O)c1ccc(CN2C(=O)[C@]3(OCCC=C[C@H]3C)c3c(Br)cccc32)cc1 | 4.21% (inactive) |
| N#Cc1ccc(C2N=C(c3ccccc3)NO2)cc1 (stereo not drawn) | 9.37% (inactive) |
| CCCCNC(=O)C[C@@H]1C(=O)N(CCc2ccc(Cl)cc2)C2=CCCC[C@]21C(=O)OCC | -1.77% (inactive) |
| Cc1cc(=O)[nH]c(SCC(=O)Nc2ccc(Cl)cc2C)n1 | 1.76% (inactive) |
| Oc1cccc2cc(-c3ccncc3)cnc12 | 15.1% (active) |
| Cc1nc(NC(=O)C(C)(C)C)sc1[N+](=O)[O-] | -4.82% (inactive) |
| COc1ccc2c(c1)CN1CN(CCc3ccccc3)S(=O)(=O)CC21 (stereo not drawn) | 0.93% (inactive) |
| Fc1ccc2cnc(-c3ccccc3)cc2c1 | 15.4% (active) |
| O=C(NC(=S)NC1CCS(=O)(=O)C1)c1cccc([N+](=O)[O-])c1 (stereo not drawn) | 3.84% (inactive) |
| COc1ccc(N=C(C)c2sc3ccccc3c2O)cc1 | 13.8% (active) |
| O=C1C2C3C=CC(C4CC34)C2C(=O)N1/N=C/c1ccc(-c2ccccc2[N+](=O)[O-])o1 (stereo not drawn) | -3.65% (inactive) |
| CCN(CC)S(=O)(=O)c1ccc(-c2cn3ccc(C)cc3n2)cc1 | 10.8% (active) |
| COc1ccc(C(=O)OCCN2CCN(C3CN(Cc4cn(Cc5ccccc5F)nn4)S(=O)(=O)C3)CC2)cc1OC (stereo not drawn) | -1.46% (inactive) |
| COC(=O)[C@]12C[C@H](CC(=O)NCc3cccc4ccccc34)C(=O)N(CCc3ccc(OC)c(OC)c3)C1=C[C@H](C1CCCC1)O[C@@H]2C | -1.01% (inactive) |
| Cc1ccc(Cn2cc(COC(=O)N(C)Cc3ccccc3)nn2)cc1 | 0.1% (inactive) |
| CCc1ccc(NC(=O)Cn2nnc(C(=O)NCc3ccc4c(c3)OCO4)c2N)cc1 | -0.22% (inactive) |

| SMILES | activation |
| --- | --- |
| Cc1ccc(-c2nnc(SCC(=O)Nc3ccc(Oc4ccccc4)cc3)n2Cc2ccco2)cc1 | -0.14% (inactive) |
| CNc1cncc(-c2cccc(C(=O)N3CCOCC3)c2)n1 | -2.58% (inactive) |
| C[C@H](CO)N1C[C@H](C)[C@@H](CN(C)C(=O)Nc2ccccc2F)OCc2cn(nn2)CCCC1=O | 4.8% (inactive) |
| O=C(c1ccccc1)c1ccc(-c2ccccc2C(=O)NC2CCCCN(Cc3ccc(Cl)cc3)C2=O)cc1 (stereo not drawn) | 3.48% (inactive) |
| O=S1(=O)c2ccc(Br)cc2OC[C@@H](Cc2ccccc2)N1Cc1cn(Cc2ccco2)nn1 | -2.95% (inactive) |
| O=C(NCCc1ccc(F)cc1)c1ccc2nccnc2c1 | 15.2% (active) |
| CC(=O)c1ccc(N2Cc3ccccc3C2)cc1 | 12.2% (active) |
| Cc1cccc(Nc2nc(-c3ccccc3)cs2)n1 | 18.8% (active) |
| COC(=O)CSc1nnc(-c2cccnc2)o1 | 1.06% (inactive) |
| Oc1oc(-c2ccccc2Br)nc1/C=N/c1ccccn1 | 10.8% (active) |
| Cc1sc2ncnc(N3CCC(C(=O)Nc4nc5ccc(Cl)cc5s4)CC3)c2c1C | 12.9% (active) |
| CCOC(=O)c1ccc2c(c1)nc(SCC(=O)NC(C)C)n2CC | -0.22% (inactive) |
| Cc1ccc(C(=O)NNC2=Nc3cc([N+](=O)[O-])ccc3OC2)cc1 | 4.07% (inactive) |
| CNC(=O)/C(=C\C=C\c1ccccc1)NC(=O)c1ccc([N+](=O)[O-])cc1 | 1.17% (inactive) |
| Nc1cccc2c1C(=O)N(Cc1nnc(-c3ccccc3Br)o1)C2=O | -2.29% (inactive) |
| CC(=O)N1C(C)c2ccccc2C(C)(C)CC12CCCCC2 (stereo not drawn) | -2.75% (inactive) |
| O=C(Nc1cccc(F)c1)NC1CCCc2ccccc21 (stereo not drawn) | -1.37% (inactive) |
| CCOc1ccc(N(CC(=O)Nc2c(C)n(C)n(-c3ccccc3)c2=O)S(=O)(=O)c2ccc(Cl)s2)cc1 | 8.38% (inactive) |
| CCOC(=O)c1cc2c(nc1NC(=S)Nc1ccccc1)CC(C)(CC)OC2 (stereo not drawn) | -0.06% (inactive) |
| COc1ccc(N2CCN(C(=S)Nc3ccc(S(N)(=O)=O)cc3)CC2)cc1 | -4.74% (inactive) |
| O=C(Nc1cccc(O)c1)c1ccc(C(=O)c2ccccc2)o1 | 15.9% (active) |
| Cn1cc([N+](=O)[O-])c(C(=O)Nc2ccc3c(c2)OCCO3)n1 | 5.47% (inactive) |

| SMILES | activation |
| --- | --- |
| O=C(CN1C(=O)C2C3C=CC(C3)C2C1=O)Nc1nc(-c2ccccn2)cs1 (stereo not drawn) | 0.17% (inactive) |
| C/C(=N\NC(=O)OC(C)(C)C)c1ccc[nH]1 | 13.9% (active) |
| Cc1cc(C)cc(NC(=O)NC2CCCCCCC2)c1 | 5.46% (inactive) |
| CCc1ccc(NC2Nc3cc(C)nn3S2)cc1 (stereo not drawn) | 19.2% (active) |
| CC(C)C(C#CC1CC1)N(Cc1ccc2c(c1)OCO2)C(N)=NC(=O)/C=C/c1cccc(C(F)(F)F)c1 (stereo not drawn) | 0.47% (inactive) |
| Cc1ccccc1Nc1nc(N)nc(CN2CCN(c3ccccn3)CC2)n1 | -1.77% (inactive) |
| CCC(=O)Nc1ccc2c(c1)C(=O)N(C)[C@H]1CC[C@H](CC(=O)NCCOC)O[C@@H]1CO2 | -3.11% (inactive) |
| COc1ccc(/C(N)=N/OC(=O)Cc2ccccc2)cc1 | 11.7% (active) |
| COc1ccccc1C(=O)CSc1nnc(-c2ccccn2)n1-c1ccccc1 | -5.4% (inactive) |
| CCN1C(=O)[C@@H]2[C@@H](c3ccc(-c4cccc(Cl)c4)cc3)N3CCC[C@@]3(C(=O)OC)[C@@H]2C1=O | -0.28% (inactive) |
| COc1ccc(NC(=O)CN(Cc2ccccc2)S(C)(=O)=O)cc1OC | 0.79% (inactive) |
| COc1ccc(C(=O)N2CCCN(C)CC2)c(OC)c1 | -2.22% (inactive) |
| Cc1c(Cl)c([N+](=O)[O-])nn1Cc1ccc(C(=O)N/N=C\c2cc(Cl)ccc2O)o1 | 0.23% (inactive) |
| COC(=O)[C@@]12CCCCC3=C1N(CCC3)C(=O)[C@H]2CC(=O)NCc1cccc2ccccc12 | -3.73% (inactive) |
| CN(C(N)=NC(=O)/C=C/c1ccccc1)C(C#Cc1ccccc1)Cc1ccccc1 (stereo not drawn) | 2.81% (inactive) |
| O=C(Nc1ccc2ccccc2c1)Nc1ccc2snnc2c1 | 1.18% (inactive) |
| Cc1nc(NC(=O)c2ccc3c(c2)OCCO3)ccc1Br | 7.16% (inactive) |
| CCNC(=S)NCC | -0.86% (inactive) |
| CCCCOCC1CN(CCCC)S(=O)(=O)c2c(Oc3ccc(F)cc3)cccc2O1 (stereo not drawn) | 3.59% (inactive) |
| C=C(C)C#CC(Cc1ccccc1)N(CC1CC1)/C(N)=N/C(=O)OCc1ccccc1 (stereo not drawn) | 1.8% (inactive) |
| CCOC(=O)c1nnn(CC(=O)Nc2cccc(F)c2)c1C(=O)OCC | -0.57% (inactive) |
| N#Cc1c(-c2ccccc2)c(-c2ccccc2)n[nH]c1=O | 0.04% (inactive) |

| SMILES | activation |
| --- | --- |
| COC(=O)[C@]12C[C@H](CC(=O)NCc3ccccc3)C(=O)N(CCC3=CCCCC3)C1=C[C@H](C(C)(C)C)O[C@@H]2C | -0.89% (inactive) |
| CCOC(=O)CNC(=O)CSc1ncccc1-c1nc2ccccc2[nH]1 | -0.67% (inactive) |
| COc1ccc(C(C)(NC(C)=O)c2nc(-c3ccc(S(C)(=O)=O)cc3)cs2)cc1 (stereo not drawn) | -0.04% (inactive) |
| CS(=O)(=O)N(CC(=O)N1CCOCC1)c1ccc2c3c(cccc13)CC2 | 0.28% (inactive) |
| CCN(CC(=O)NCCc1ccccc1)S(=O)(=O)c1ccc(C)cc1 | -0.97% (inactive) |
| Cc1nccn1CCC1CCCCN1C(=O)CCc1nnc(-c2ccsc2)o1 (stereo not drawn) | -0.93% (inactive) |
| CC1CCN(C(=S)c2ccc(-c3ccc(Cl)cc3Cl)o2)CC1 | -2.32% (inactive) |
| Cc1cc(O)c(NC(=O)c2ccc(C)c([N+](=O)[O-])c2)cc1C | 14.1% (active) |
| Cc1nc2ccc(C(=O)N3CCN(C(=O)C(C)(C)C)CC3)cc2n1C1CCCC1 | -0.38% (inactive) |
| Cc1cccc(N(CC(=O)Nc2ccc(-c3nc4ccc(C)cc4s3)cc2)S(C)(=O)=O)c1 | 15% (active) |
| O=C(Nc1ccc2c(c1)OCO2)C1CC(c2c(F)cccc2Cl)=NO1 (stereo not drawn) | 7.76% (inactive) |
| CCN(CC(=O)Nc1ccc(C)c(S(=O)(=O)N(C)C)c1)Cc1ccccc1 | 2.76% (inactive) |
| O=C(NCC1COc2ccccc2O1)c1ccc(NC(=O)c2cc(F)ccc2F)cc1 (stereo not drawn) | -2.39% (inactive) |
| CCOc1ccc(Oc2c(Cl)cnn(-c3ccc(C)cc3)c2=O)cc1 | 1.52% (inactive) |
| CC(=O)c1ccc(NC(=O)c2sc3nc4n(c(=O)c3c2C)CCCCC4)cc1 | 6.99% (inactive) |
| C#CCN([C@H](C(=O)OC)C(C)CC)S(=O)(=O)c1ccccc1Br (stereo partly drawn) | 0.28% (inactive) |
| COC(=O)[C@]12C[C@H](CC(=O)N3CCOCC3)C(=O)N(Cc3ccc(Cl)cc3Cl)C1=C[C@H](COCc1ccccc1)O[C@@H]2C | -2.38% (inactive) |
| Oc1cccc2ccc(/C=C/c3ccc(Br)s3)nc12 | 20.9% (active) |
| Nc1ccccc1-c1nc2ccncc2[nH]1 | 3.95% (inactive) |
| CC(C)(C)C(c1nc2ccccc2[nH]1)n1c(Cc2csc3ccccc23)nc2ccccc21 (stereo not drawn) | 6.72% (inactive) |
| CCOc1ccc(C(=O)Nc2ccc(CN3CCOCC3)cc2)cc1Cl | -0.68% (inactive) |
| O=C(c1ccccc1)C(O)(CN1CCCCC1)c1ccccc1 (stereo not drawn) | -0.03% (inactive) |
